Measured values: PubChem BioAssay (NCATS)
Several values for one entry are separate records, joined by “and”; a condition that tells them apart may be missing. Equal entries are not always repeated. Inconclusive results are not listed. The source holds several records for some structures; these can differ, active in one and inactive in another. Activity calls are given as the source filed them. Unless noted, calls come from the whole dose curve; as a rule, active = well fitted curve in the direction sought with a large enough effect; inconclusive = small, poorly fitted or top-dose-only effect, or another doubt; inactive = no such curve, though single readings can be large; an effect the other way counts as inactive or inconclusive.

Tests used:
[1] = biological target: DNA polymerase III PolC-type (Bacillus subtilis (strain 168)) (UniProt P13267); experiment: qHTS Validation Assay for the Inhibitors of DNA Replication in Gram-Positive Bacteria (AID 485295); details: Gram-positive bacterial DNA replication assay; series mostly up to 57.1 µM; note: potency is the fitted concentration of half-maximal effect
DNA polymerase III PolC-type (Bacillus subtilis (strain 168)), sequence (P13267 whole entry, looked up): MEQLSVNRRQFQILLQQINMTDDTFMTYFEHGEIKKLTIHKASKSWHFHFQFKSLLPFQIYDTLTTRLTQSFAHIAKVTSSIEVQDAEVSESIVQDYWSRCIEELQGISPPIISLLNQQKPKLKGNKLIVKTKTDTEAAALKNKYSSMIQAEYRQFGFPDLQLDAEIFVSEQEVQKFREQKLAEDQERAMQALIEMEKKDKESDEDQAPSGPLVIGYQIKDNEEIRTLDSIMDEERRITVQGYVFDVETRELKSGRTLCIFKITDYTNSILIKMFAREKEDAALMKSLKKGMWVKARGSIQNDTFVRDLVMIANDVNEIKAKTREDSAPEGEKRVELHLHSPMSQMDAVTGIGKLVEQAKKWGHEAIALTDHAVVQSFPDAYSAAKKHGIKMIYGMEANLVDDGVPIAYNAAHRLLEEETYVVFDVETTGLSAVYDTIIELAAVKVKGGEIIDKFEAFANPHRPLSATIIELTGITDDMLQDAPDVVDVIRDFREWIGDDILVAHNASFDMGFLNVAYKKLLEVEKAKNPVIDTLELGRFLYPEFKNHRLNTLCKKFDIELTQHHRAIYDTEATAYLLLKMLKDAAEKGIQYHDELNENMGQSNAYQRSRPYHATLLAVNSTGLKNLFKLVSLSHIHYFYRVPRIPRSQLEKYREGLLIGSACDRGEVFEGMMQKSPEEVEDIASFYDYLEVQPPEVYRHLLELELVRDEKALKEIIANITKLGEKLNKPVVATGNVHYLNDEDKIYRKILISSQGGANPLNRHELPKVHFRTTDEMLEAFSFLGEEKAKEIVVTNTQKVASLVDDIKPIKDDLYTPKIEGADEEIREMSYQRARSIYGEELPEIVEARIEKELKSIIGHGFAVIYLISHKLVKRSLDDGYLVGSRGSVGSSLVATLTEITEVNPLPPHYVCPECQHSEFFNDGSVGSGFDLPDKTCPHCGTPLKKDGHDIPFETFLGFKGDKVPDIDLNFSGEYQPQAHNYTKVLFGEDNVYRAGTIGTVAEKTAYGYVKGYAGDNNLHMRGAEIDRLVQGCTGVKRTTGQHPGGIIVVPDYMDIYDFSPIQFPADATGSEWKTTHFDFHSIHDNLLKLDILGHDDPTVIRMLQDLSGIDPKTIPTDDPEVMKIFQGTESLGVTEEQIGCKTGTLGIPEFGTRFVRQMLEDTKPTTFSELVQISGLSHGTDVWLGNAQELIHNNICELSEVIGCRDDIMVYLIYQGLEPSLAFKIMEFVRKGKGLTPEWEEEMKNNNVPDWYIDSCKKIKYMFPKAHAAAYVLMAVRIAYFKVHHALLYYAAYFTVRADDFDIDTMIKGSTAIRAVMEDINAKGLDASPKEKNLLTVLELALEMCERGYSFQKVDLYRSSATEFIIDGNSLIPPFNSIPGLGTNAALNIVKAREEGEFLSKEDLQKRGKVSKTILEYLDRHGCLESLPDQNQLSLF
In short: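 First, compound is mixed with the reconstituted replication complex and held at room temperature. Next, circular single-stranded M13Gori with nucleotides starts synthesis. Finally, PicoGreen in EDTA halts the reaction and stains double-stranded product for fluorescence reading.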

[2] = biological target: Tumor susceptibility gene 101 protein (Homo sapiens) (UniProt Q99816); experiment: qHTS Validation Assay for Iinhibitors of HIV-1 Budding by Blocking the Interaction of PTAP/TSG101 (AID 485342; calls by dose curve); details: TSG101-PTAP binding, fluorescence polarization, 4-point titration; series mostly up to 115 µM
Tumor susceptibility gene 101 protein (Homo sapiens), sequence (Q99816 whole entry, looked up, the tested form may be a part): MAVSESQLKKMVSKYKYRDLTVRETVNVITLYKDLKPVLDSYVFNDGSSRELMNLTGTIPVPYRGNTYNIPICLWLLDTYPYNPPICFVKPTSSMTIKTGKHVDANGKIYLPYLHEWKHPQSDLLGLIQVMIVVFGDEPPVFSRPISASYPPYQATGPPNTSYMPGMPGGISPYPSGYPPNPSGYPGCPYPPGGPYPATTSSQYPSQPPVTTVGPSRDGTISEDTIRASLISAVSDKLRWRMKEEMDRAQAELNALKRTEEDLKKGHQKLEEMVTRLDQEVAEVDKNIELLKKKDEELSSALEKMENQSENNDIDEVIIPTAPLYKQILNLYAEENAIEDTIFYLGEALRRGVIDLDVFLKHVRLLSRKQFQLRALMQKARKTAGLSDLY
In short: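 Binding of a FITC-tagged PTAP-motif peptide (50 nM) to the Tsg101 binding domain (10 uM) is monitored by fluorescence polarization. Compounds are pin-delivered before peptide addition, and incubation runs 20 min at room temperature.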

[3] = qHTS Validation Assay to Find Inhibitors of Chronic Active B-Cell Receptor Signaling (AID 485345; active = well fitted curve in the direction sought with a large enough effect in the main read-out, with a control signal flat, not every such curve was filed as active; note: potency is the fitted concentration of half-maximal effect); details: ABC-DLBCL cells, chronic BCR signaling reporter, CBG luciferase; series mostly up to 46.1 µM
In short: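 TMD8 ABC-DLBCL cells stably carrying doxycycline-inducible IkappaBalpha–green luciferase fusion plus unfused red luciferase; compounds 46 uM to 3 nM, 4 h at 37C with doxycycline. Corrected green/red luminescence ratio normalized to 10 uM MG-132 and basal cell wells; curves fitted.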

[4] = biological target: Beta-2 adrenergic receptor (Homo sapiens) (UniProt P07550); experiment: qHTS validation assay of beta-arrestin-biased ligands of beta2-adrenergic receptor (AID 485366); details: cell-based beta-arrestin recruitment to ADRB2, qHTS; series mostly up to 46.1 µM
Beta-2 adrenergic receptor (Homo sapiens), sequence (P07550 whole entry, looked up): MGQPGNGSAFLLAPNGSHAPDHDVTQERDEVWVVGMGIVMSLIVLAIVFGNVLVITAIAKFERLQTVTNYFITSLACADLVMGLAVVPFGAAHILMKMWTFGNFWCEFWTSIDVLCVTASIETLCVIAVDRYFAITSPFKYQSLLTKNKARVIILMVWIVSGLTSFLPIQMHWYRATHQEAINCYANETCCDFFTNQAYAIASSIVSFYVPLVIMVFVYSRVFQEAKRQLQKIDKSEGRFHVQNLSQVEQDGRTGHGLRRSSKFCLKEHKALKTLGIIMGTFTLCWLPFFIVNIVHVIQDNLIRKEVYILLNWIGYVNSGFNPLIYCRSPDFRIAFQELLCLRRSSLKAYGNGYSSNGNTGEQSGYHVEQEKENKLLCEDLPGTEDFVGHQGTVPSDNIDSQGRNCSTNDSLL
In short: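 Values derive from curve-fitted %Activity of a luminescent beta-arrestin recruitment reporter; compounds tested up to 46 microM on Tango cells for 18 hr at 37 degrees C, 5% CO2.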

[5] = biological target: ATP-dependent 6-phosphofructokinase (Trypanosoma brucei brucei) (UniProt O15648); experiment: qHTS Validation Assay to Find Inhibitors of T. brucei phosphofructokinase (AID 485368); note: potency is the fitted concentration of half-maximal effect; details: T. brucei PFK enzyme assay, qHTS 7-point titration; series mostly up to 57.5 µM
ATP-dependent 6-phosphofructokinase (Trypanosoma brucei brucei), sequence (O15648 whole entry, looked up): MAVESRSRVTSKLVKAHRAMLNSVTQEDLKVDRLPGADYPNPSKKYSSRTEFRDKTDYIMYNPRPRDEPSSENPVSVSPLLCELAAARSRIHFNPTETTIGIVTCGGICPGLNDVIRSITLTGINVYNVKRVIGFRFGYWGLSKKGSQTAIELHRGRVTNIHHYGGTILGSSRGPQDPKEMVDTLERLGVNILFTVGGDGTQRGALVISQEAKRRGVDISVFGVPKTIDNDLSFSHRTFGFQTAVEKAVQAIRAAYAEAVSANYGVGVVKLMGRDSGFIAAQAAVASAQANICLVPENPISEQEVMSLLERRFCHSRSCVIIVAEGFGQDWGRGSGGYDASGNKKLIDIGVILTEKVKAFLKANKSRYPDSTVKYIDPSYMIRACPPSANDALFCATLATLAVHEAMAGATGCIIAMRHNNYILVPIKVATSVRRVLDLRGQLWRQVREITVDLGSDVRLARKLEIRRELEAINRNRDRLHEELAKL
In short: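 Enzyme reaction in triethanolamine buffer pH 8.0 with 5 mM MgCl2, 0.01% Tween20 and 0.1% BSA; PFK 1.25 nM, F6P 0.5 mM, ATP 0.1 mM, 45 min RT. ADP quantified by ADP-Glo.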

[6] = Quantitative high throughput screen for delayed death inhibitors of the malarial parasite plastid, 96 hour incubation (AID 488745); details: Plasmodium falciparum growth; series mostly up to 28.7 µM; note: nearly all actives have a fitted effect of over 70% in size; note: potency is the fitted concentration of half-maximal effect
In short: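 Luciferase-expressing P. falciparum in erythrocytes (2% hematocrit, 0.1% parasitemia) incubated with compound for 96 h at 37 C, 5% CO2, in RPMI 1640 with 0.5% Albumax. Growth inhibition read as decreased luminescence.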

[7] = Quantitative high throughput screen for delayed death inhibitors of the malarial parasite plastid, 48 hour incubation (AID 488752); details: Plasmodium falciparum growth; series mostly up to 28.7 µM; note: nearly all actives have a fitted effect of over 65% in size; note: potency is the fitted concentration of half-maximal effect
In short: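 Erythrocytes infected with firefly luciferase-expressing P. falciparum (2% hematocrit, 0.1% parasitemia) cultured with compound for 48 h at 37 C, 5% CO2, in RPMI 1640/0.5% Albumax. Growth inhibition read as loss of luminescence.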

[8] = biological target: Thioredoxin reductase 1, cytoplasmic (Rattus norvegicus) (UniProt O89049); experiment: qHTS Assay for Inhibitors of Mammalian Selenoprotein Thioredoxin Reductase 1 (TrxR1) (AID 488773); details: purified TrxR1 enzyme activity; Potency: inhibition; series mostly up to 57.1 µM; note: nearly all actives have a fitted effect of over 40% in size; note: potency is the fitted concentration of half-maximal effect
Thioredoxin reductase 1, cytoplasmic (Rattus norvegicus), sequence (O89049 whole entry, looked up): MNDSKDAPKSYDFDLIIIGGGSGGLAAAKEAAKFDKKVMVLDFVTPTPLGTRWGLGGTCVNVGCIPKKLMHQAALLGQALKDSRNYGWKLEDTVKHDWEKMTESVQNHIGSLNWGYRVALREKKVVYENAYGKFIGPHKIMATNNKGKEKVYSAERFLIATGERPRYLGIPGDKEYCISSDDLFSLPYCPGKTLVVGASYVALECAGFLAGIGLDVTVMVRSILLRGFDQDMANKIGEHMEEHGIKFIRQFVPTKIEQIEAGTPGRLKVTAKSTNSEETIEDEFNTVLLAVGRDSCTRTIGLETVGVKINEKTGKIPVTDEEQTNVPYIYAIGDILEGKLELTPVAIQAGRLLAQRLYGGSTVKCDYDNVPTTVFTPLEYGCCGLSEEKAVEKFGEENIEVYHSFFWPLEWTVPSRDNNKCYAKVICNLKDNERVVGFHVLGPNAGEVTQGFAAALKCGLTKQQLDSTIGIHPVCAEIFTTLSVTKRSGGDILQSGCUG
In short: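 Steps: enzyme (90 nM) plus NADPH (400 uM final), 5 min at ~22 deg C; compound added, 15 min; selenite (400 uM final) added; fluorescence followed for 8 min. Concentration-response curves derived from the normalized delta values.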

[9] = biological target: M-phase phosphoprotein 8 (Homo sapiens) (UniProt Q99549); experiment: qHTS Validation Assay for Inhibitors for MPP8 Chromodomain Interactions with Methylated Histone Tails (AID 488949); details: AlphaScreen MPP8 binding to H3K9me3 peptide; series mostly up to 57.1 µM; note: nearly all actives have a fitted effect of over 55% in size; note: potency is the fitted concentration of half-maximal effect
M-phase phosphoprotein 8 (Homo sapiens), sequence (Q99549 whole entry, looked up): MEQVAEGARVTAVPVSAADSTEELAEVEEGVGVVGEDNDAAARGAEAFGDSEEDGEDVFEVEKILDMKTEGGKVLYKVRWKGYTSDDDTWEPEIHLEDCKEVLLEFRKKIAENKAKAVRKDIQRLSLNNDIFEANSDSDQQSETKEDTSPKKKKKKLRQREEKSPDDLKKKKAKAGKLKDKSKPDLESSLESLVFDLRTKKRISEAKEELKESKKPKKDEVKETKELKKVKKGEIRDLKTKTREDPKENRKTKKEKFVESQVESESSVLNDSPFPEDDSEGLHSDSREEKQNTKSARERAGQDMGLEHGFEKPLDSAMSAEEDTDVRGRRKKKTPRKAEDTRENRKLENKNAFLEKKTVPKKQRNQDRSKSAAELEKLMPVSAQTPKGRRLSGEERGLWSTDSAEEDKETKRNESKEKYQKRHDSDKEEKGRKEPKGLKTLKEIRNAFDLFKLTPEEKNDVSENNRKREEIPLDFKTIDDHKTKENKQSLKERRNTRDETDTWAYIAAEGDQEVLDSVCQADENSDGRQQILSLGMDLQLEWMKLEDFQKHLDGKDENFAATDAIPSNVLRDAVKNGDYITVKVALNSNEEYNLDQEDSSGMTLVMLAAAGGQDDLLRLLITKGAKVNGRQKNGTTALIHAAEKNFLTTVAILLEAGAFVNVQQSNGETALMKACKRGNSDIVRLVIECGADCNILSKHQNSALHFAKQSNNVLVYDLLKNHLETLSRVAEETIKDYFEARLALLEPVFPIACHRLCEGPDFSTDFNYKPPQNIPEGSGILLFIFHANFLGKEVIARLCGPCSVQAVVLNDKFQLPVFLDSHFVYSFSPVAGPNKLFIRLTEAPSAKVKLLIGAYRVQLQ
In short: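 50 nM MPP8 + 50 nM b-H3K9me3 peptide, PBS pH 7.4/0.01% Tween-20, 30 min RT; + cpd 30 min RT; + AlphaScreen donor/Ni-chelate acceptor beads 10 ug/mL final, 30 min dark; luminescence read.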

[10] = biological target: Chromobox protein homolog 1 (Homo sapiens) (UniProt P83916); experiment: qHTS Validation Assay for Inhibitors of HP1-beta Chromodomain Interactions with Methylated Histone Tails (AID 488953); details: HP1-beta chromodomain / methylated histone peptide binding assay; series mostly up to 114 µM; note: nearly all actives have a fitted effect of over 50% in size; note: potency is the fitted concentration of half-maximal effect
Chromobox protein homolog 1 (Homo sapiens), sequence (P83916 whole entry, looked up): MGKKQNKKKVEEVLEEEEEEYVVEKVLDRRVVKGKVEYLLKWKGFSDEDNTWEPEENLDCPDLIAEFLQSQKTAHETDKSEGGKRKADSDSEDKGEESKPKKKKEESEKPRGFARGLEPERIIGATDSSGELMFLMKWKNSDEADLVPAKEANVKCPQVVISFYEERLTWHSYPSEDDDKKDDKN
In short: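 HP1-beta (50 nM) preformed 30 min with biotinylated H3(1-18)K9me3 peptide (50 nM) in PBS pH 7.4, 0.01% Tween-20. Compounds added for 30 min at room temperature. Complex disruption read by AlphaScreen with streptavidin donor/nickel chelate acceptor beads (10 ug/mL each).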

Measured: Potency

O=C(c1ccccc1)c1ccc2n1CCC2C(=O)O (stereo unspecified)
inactive: [1] | [2] | [3] | [4] | [5] | [6] | [7] | [8] | [9]

O=c1ccc2ccc(O)c(O)c2o1
inactive: [1] | [2] | [3] | [4] | [8]
active: [6] 14.7 µM

C[C@@H](N)C1CCC(C(=O)Nc2ccncc2)CC1 (stereo partly specified)
inactive: [1] | [2] | [3] | [4] | [6] | [7] | [8] | [9] | [10]

Cc1c(OCC(F)(F)F)ccnc1CS(=O)c1nc2ccccc2[nH]1 (stereo unspecified)
inactive: [1] | [2] | [3] | [4] | [8]

NC(=NCc1ccccc1)NC(=O)c1nc(Cl)c(N)nc1N
active: [6] 2.62 µM | [7] 2.94 µM
inactive: [1] | [2] | [4] | [5] | [8] | [9] | [10]

Nc1nc(OCc2ccccc2)c2[nH]cnc2n1
inactive: [1] | [2] | [4] | [6] | [7] | [8] | [9] | [10]

Cc1cccc(C#Cc2ccccc2)n1
inactive: [1] | [2] | [3] | [8] | [9]

NCCCCNCCCN
inactive: [1] | [2] | [3] | [4] | [5] | [6] | [7] | [8] | [9] | [10]

CN(C)CCCC1(c2ccc(F)cc2)OCc2cc(C#N)ccc21 (stereo unspecified)
inactive: [1] | [2] | [3] | [4] | [6] | [7] | [8] | [9] | [10]

CC1(C)NC(=O)N(c2ccc([N+](=O)[O-])c(C(F)(F)F)c2)C1=O
inactive: [1] | [2] | [3] | [4] | [5] | [6] | [7] | [8] | [9] | [10]

O=c1cc(N2CCOCC2)oc2c(-c3ccccc3)cccc12
active: [3] 2.59 µM | [10] 26.7 µM
inactive: [1] | [2] | [4] | [7] | [8] | [9]

C[C@H](Cc1ccc(O)c(O)c1)[C@@H](C)Cc1ccc(O)c(O)c1
inactive: [2] | [4]
active: [6] 13.1 µM | [8] 9.47 µM | [9] 25.1 µM and 23.8 µM | [10] 31.6 µM

Cc1nc2n(c(=O)c1CCN1CCC(c3noc4cc(F)ccc34)CC1)CCCC2
inactive: [6] | [7] | [9]

CNC[C@H](O)c1ccc(O)c(O)c1
inactive: [1] | [2] | [3] | [6] | [7] | [9] | [10]

Oc1ccc2ccccc2c1SSc1c(O)ccc2ccccc12
active: [10] 0.006 µM
inactive: [1] | [2] | [3] | [4] | [5] | [8]

Nc1ccn([C@@H]2O[C@H](CO)[C@@H](O)C2O)c(=O)n1 (stereo partly specified)
inactive: [1] | [2] | [3] | [4] | [8] | [9] | [10]

COc1ccc2cc([C@H](C)C(=O)O)ccc2c1
inactive: [1] | [2] | [3] | [6] | [7] | [8]
active: [10] 0.006 µM

O=c1c(O)c(-c2ccc(O)cc2O)oc2cc(O)cc(O)c12
inactive: [2] | [3] | [4] | [6] | [7] | [8]
active: [1] 18.9 µM | [9] 39.8 µM | [10] 39.8 µM

O=C(NCC1CCCCN1)c1cc(OCC(F)(F)F)ccc1OCC(F)(F)F (stereo unspecified)
inactive: [6] | [7] | [9]

OC(CN1CCN(c2cccc(Cl)c2)CC1)C(c1ccccc1)c1ccccc1 (stereo unspecified)
inactive: [1] | [2] | [3] | [4] | [5] | [6] | [7] | [8] | [9]

O=C(CCc1ccc(O)cc1)c1c(O)cc(O)cc1O
inactive: [1] | [2] | [3] | [4] | [5] | [6] | [7] | [9] | [10]

CC(=O)O[C@H]1C(=O)[C@@]2(C)C([C@H](OC(=O)c3ccccc3)[C@]3(O)C[C@H](OC(=O)[C@H](O)[C@@H](NC(=O)c4ccccc4)c4ccccc4)C(C)=C1C3(C)C)[C@]1(OC(C)=O)CO[C@@H]1C[C@@H]2O (stereo partly specified)
active: [6] 0.117 µM | [7] 0.117 µM
inactive: [1] | [2] | [3] | [4] | [5] | [8] | [9] | [10]

CC1(C)C(=O)N(CCN2CCC(C(=O)c3ccc(F)cc3)CC2)c2ccccc21
inactive: [1] | [2] | [4] | [8] | [9]

O=c1c(O)c(-c2cc(O)c(O)c(O)c2)oc2cc(O)cc(O)c12
active: [1] 15 µM | [5] 3.01 µM | [8] 13.4 µM | [9] 6.31 µM and 8.44 µM | [10] 14.1 µM
inactive: [2] | [3] | [4] | [6] | [7]

Oc1ccc(-c2nc(-c3ccc(F)cc3)c(-c3ccncc3)[nH]2)cc1
inactive: [1] | [2] | [4] | [5] | [6] | [7] | [8]
31.6 µM (active) and inactive: [9]
active: [10] 56.2 µM

O=C1c2ccccc2-c2n[nH]c3cccc1c23
inactive: [1] | [2] | [4] | [8] | [9] | [10]
active: [6] 4.65 µM

O=Nc1c(-c2c(O)[nH]c3cc(Br)ccc23)[nH]c2ccccc12
active: [6] 4.65 µM | [7] 10.4 µM | [9] 3.55 µM and 5.97 µM | [10] 2.82 µM
inactive: [1] | [2] | [4] | [8]

CC(C)c1ccc2c(c1)c(SC(C)(C)C)c(CC(C)(C)C(=O)O)n2Cc1ccc(Cl)cc1
active: [1] 21.2 µM | [6] 7.38 µM | [7] 13.1 µM
inactive: [2] | [4] | [5] | [8] | [9] | [10]

O=C1c2c(O)cc(O)cc2OC(c2ccc(O)c(O)c2)C1O (stereo unspecified)
active: [8] 8.44 µM | [10] 0.0084 µM
inactive: [1] | [2] | [3] | [4] | [7] | [9]

COc1cc2nc(N3CCN(C(=O)C4CCCO4)CC3)nc(N)c2cc1OC (stereo unspecified)
inactive: [1] | [2] | [4] | [5] | [7] | [8] | [9] | [10]

CC(=O)N1CCN(c2ccc(OC[C@H]3CO[C@](Cn4ccnc4)(c4ccc(Cl)cc4Cl)O3)cc2)CC1
inactive: [1] | [2] | [4] | [5] | [8]

COc1ccccc1N1CCN(CCN(C(=O)C2CCCCC2)c2ccccn2)CC1
inactive: [1] | [2] | [3] | [4] | [5] | [6] | [7] | [8] | [9] | [10]

COc1cc2c(cc1OC)C1CC(=O)C(CC(C)C)CN1CC2 (stereo unspecified)
inactive: [1] | [2] | [4] | [8] | [9] | [10]

Nc1nc(N)c(N=O)c(OCC2CCCCC2)n1
inactive: [1] | [2] | [4] | [5] | [8] | [9]

CCN(CC)C(=S)SSC(=S)N(CC)CC
10 µM (active) and inactive: [9]
active: [10] 28.2 µM
inactive: [1] | [2] | [4]

O=C(O)c1cccnc1Nc1cccc(C(F)(F)F)c1
inactive: [1] | [2] | [4] | [6] | [7] | [8] | [9] | [10]

O=C1NC(=O)C(c2ccccc2[N+](=O)[O-])=C1Nc1ccc(O)c(Cl)c1
active: [8] 2.67 µM | [9] 56.2 µM | [10] 35.5 µM
inactive: [1] | [2] | [3] | [4] | [7]

NNc1nncc2ccccc12
inactive: [1] | [2] | [3] | [4] | [5] | [8] | [9] | [10]

CCOC(=O)C(C)Oc1cccc2c(=O)n(CC(=O)Nc3ccc4c(c3)OCCO4)ccc12 (stereo unspecified)
inactive: [1] | [2] | [4] | [5] | [8] | [9] | [10]

Cc1cc(O)c2c(c1)C(=O)c1cc(O)cc(O)c1C2=O
inactive: [2] | [4] | [6] | [7]
